D2 PAM-1: HTS Assay for Positive Allosteric Modulators of the Human D2 Dopamine Receptor: Primary Screen for Potentiators; HEK293 T-REx D2, calcium flux, EC20 dopamine potentiation; potentiation, % at 10 µM; 340,000 tested, 0.34% active; AID 485347, 2010;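 active = potentiation over 3 SD above the plate norm, cut at about 30% in these data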; also: 0% is about no effect
Target sequence (P14416 whole entry, looked up): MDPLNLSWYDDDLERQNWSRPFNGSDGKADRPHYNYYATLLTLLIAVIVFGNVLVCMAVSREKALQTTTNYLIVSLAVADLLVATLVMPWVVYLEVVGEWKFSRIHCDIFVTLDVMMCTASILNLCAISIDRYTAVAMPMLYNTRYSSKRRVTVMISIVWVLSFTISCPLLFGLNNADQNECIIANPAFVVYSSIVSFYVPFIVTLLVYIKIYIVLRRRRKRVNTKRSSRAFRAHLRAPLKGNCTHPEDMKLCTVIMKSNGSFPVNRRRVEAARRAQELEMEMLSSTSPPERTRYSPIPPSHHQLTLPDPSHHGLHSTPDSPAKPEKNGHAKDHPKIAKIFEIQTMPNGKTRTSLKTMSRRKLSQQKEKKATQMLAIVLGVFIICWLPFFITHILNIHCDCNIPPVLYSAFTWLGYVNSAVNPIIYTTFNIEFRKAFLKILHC
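Tetracycline-induced Hek293 Trex D2 cells, force-coupled to calcium, loaded with no-wash calcium dye. Compound added with 180 s kinetic read for agonism, then EC20 dopamine and a further 180 s read for potentiation.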
D2 antagonist: HTS Assay for Allosteric Antagonists of the Human D2 Dopamine Receptor: Primary Screen for Antagonists; HEK293 TREx D2 cells, calcium flux, dopamine EC80; inhibition, % at 10 µM; AID 485344, 2010; 340,000 tested, 2% active; in the data active = inhibition above about 30%; inactive = below that, where a call was filed; also: 0% is about no effect
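Measurement of antagonist activity uses fluorescent calcium dye in inducible HEK293 T-REx D2 cells: 10 s baseline, compound addition with 180 s read, EC80 dopamine addition with a further 180 s read.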
D2 PAM-2: Beta-Arrestin HTS for Positive Allosteric Modulators of the Human D2 Dopamine Receptor: Potentiators; DiscoveRx D2 beta-arrestin cells, luminescence, 90 min; 100% = 57 uM dopamine signal; potentiation, % (concentration not given with the values); 360,000 tested, 0.23% active; AID 624464, 2012; in the data active = potentiation above about 50%; inconclusive = mostly about 30% to 49%
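PathHunter beta-arrestin assay in DiscoveRx D2 cells. Compounds were added with an EC20 of dopamine (50 nM final) for 90 min at 37 deg C. Luminescence was read 1 h after detection reagent, with 57 uM dopamine as the EC100 control.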
D2 ag-1: Beta-Arrestin HTS for Positive Allosteric Modulators of the Human D2 Dopamine Receptor: Agonists; DiscoveRx PathHunter D2 beta-arrestin, luminescence, 90 min; 100% = 57 uM dopamine signal; AID 624465, 2012; 360,000 tested, 0.084% active; activation, % (test concentration not listed); D(2) dopamine receptor (Homo sapiens), P14416; in the data active = activation above about 40%; inconclusive = between about 15% and that limit
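Agonist mode: compounds alone added to overnight-plated D2 PathHunter cells for 90 min at 37 C, with 57 uM final dopamine (EC100) defining full response. Beta-arrestin recruitment detected by chemiluminescent reagent, read after 1 h at ambient temperature.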
D2 ag-2: HTS Assay for Allosteric Agonists of the Human D2 Dopamine Receptor: Primary Screen for Agonists; D(2) dopamine receptor (Homo sapiens), P14416; HEK293 T-REx D2 cells, calcium flux agonist mode; activation, % at 2 µM; 340,000 tested, 0.53% active; AID 485358, 2010;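 active = activation over 3 SD above normal in the single-dose calcium agonist read, cut at about 30% in these data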; also: 0% is about no effect
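In this primary screen, compounds producing a positive calcium signal within 180 s of addition to tetracycline-induced, force-coupled HEK293 Trex D2 cells are flagged; cells are dye-loaded with a no-wash calcium kit beforehand.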
Starred values were filed as active, the others as inactive; ? = inconclusive; · = no result shown. Most compounds without a hit are left out; they make up all but 2.4% or so of the library.

SMILES | D2 PAM-1 | D2 antagonist | D2 PAM-2 | D2 ag-1 | D2 ag-2
COc1ccc(C2/C=C\CN(C(=O)c3ccc(C)cc3)[C@H](Cc3ccccc3)C(=O)N2Cc2ccc(F)cc2)cc1 (stereo partly specified) | -3 | 41* | -4 | -4 | 1
Cc1oc2c(C)c3oc(=O)c(CCC(=O)NCCN4CCOCC4)c(C)c3cc2c1C | 10 | 8 | 1 | -2 | 0
Cc1ccc(C(=O)N2CCC(C(=O)c3ccc(F)cc3)CC2)cc1 | · | · | -20 | -2 | ·
COc1ccccc1N1CCN(CCC(=O)Nc2ccc(F)cc2)CC1 | -23 | 66* | -28 | -5 | 5
Cc1nn(Cc2ccc(Cl)cc2)c2sc(C(=O)O)cc12 | 0 | 32* | -7 | -5 | 0
N#CCCN1CCN(Cc2cc(-c3ccccc3)ccc2O)CC1 | -30 | 65* | -10 | -1 | 0
OCCN1CCN(C(=S)c2ccc(Br)cc2)CC1 | -7 | 55* | -11 | -3 | 0
COc1cccc(C(NC(C)=O)c2nc(-c3cccc(O)c3)cs2)c1 (stereo unspecified) | · | · | -9 | -3 | ·
CCOC(=O)C1(CC2CC2)CCN(Cc2cn[nH]c2-c2cccc(F)c2)CC1 | -6 | 0 | -18 | -2 | -1
CCOC(=O)C1CCN(c2ccccc2CN2CCN(c3ccccc3OCC)CC2)CC1 | -18 | 61* | -24 | -15 | 0
C=CCNC(=O)CN1C2CCCC1CC(NC(=O)c1ccccc1C)C2 (stereo unspecified) | 41* | -24 | -20 | -2 | 0
Cc1cc(OCCN2CCCCCC2)ccc1[N+](=O)[O-] | -12 | 34* | -10 | -5 | 0
Cc1cc(NC(=O)C(C)SCC(=O)OC(C)C(=O)Nc2ccccc2C)no1 (stereo unspecified) | -13 | 14 | -1 | -3 | 1
CCc1ccc(C(=O)COC(=O)C(Cc2c[nH]c3ccccc23)NC(=O)c2ccc(CC)cc2)cc1 (stereo unspecified) | 13 | · | · | · | 0
O=C(CNC(=O)c1ccco1)OCc1c(F)cccc1Cl | 41* | -26 | -1 | 0 | 0
O=C(CC1SC(=O)N(c2ccccc2)C1=O)Nc1ccc(Br)cc1 (stereo unspecified) | -3 | -3 | -16 | -7 | 0
CCN1CCc2c(sc(N)c2C(N)=O)C1 | 10 | 38* | 15 | -2 | 1
COC(=O)c1ccc(-n2c(C)cc(/C=N/n3cnnc3)c2C)cc1 | 6 | 31* | 15 | 0 | 1
O=C(NCCSc1c[nH]c2ccccc12)C1CC1 | -19 | 36* | 1 | -1 | -1
Cc1ccc(S(=O)(=O)Nc2ccccc2C=NNC(=O)c2ccncc2)cc1 | · | · | -7 | -4 | ·
CCOC(=O)c1cccc(NC(=O)N2CC(CC)Sc3ccccc32)c1 (stereo unspecified) | 4 | · | · | · | -1
CN(C(=O)c1ccc2c(c1)N(Cc1ccccc1F)C(=O)c1ccccc1S2(=O)=O)C1CCCCC1 | -6 | · | · | · | -1
c1ccc(CN2CCN(c3ncccn3)CC2)nc1 | -22 | 37* | · | · | 48*
O=C(NC(=S)NNC(=O)c1ccc(Cl)cc1Cl)c1cccnc1 | 1 | -1 | -28 | 2 | 1
CSc1ccc(C(=S)N2CCN(CCO)CC2)cc1 | 10 | -21 | -12 | -3 | -1
SMILES | D2 PAM-1 | D2 antagonist | D2 PAM-2 | D2 ag-1 | D2 ag-2
CC(OC(=O)c1ccc([N+](=O)[O-])o1)C(=O)Nc1nc(-c2ccc(F)c(F)c2)cs1 (stereo unspecified) | -6 | 3 | 66* | 7 | 0
O=C(NCCCCNC(=O)c1ccc(Br)cc1)c1ccc(Br)cc1 | 13 | 6 | -3 | -6 | 0
CC1CCC2(CC1)NC(=O)c1ccccc1O2 (stereo unspecified) | 32* | 2 | -2 | -3 | 1
Cc1ccn2c(NC3CCCCC3)c(C(C)C)nc2c1 | 6 | 1 | -3 | 0 | 0
O=C(O)c1cc(S(=O)(=O)O)ccc1O | 0 | 42* | -7 | -1 | 0
Cn1c(=O)c2c(nc(OC3CCCCCC3)n2C)n(C)c1=O | · | · | 3 | 2 | ·
Cc1ccc(OCCCNCCO)c(Br)c1 | -14 | 39* | -29 | 0 | 1
COc1ccc(CCn2c(N)cc(=O)[nH]c2=S)cc1OC | 34* | -16 | -20 | -3 | 0
CCCn1c2ccccc2c2cnn(CC(=O)NC3CCCC(C)C3C)c(=O)c21 (stereo unspecified) | -5 | 35* | 4 | 0 | 0
CCn1c(CNc2ccc(Cl)cc2)nnc1SCCN1CCCCC1 | -27 | 50* | -53 | -3 | 0
CCN(C(=O)CSc1nc2ccc(O)cc2c(=O)n1-c1ccc(OC)c(OC)c1)C1CCS(=O)(=O)C1 (stereo unspecified) | 9 | 43* | -70 | -1 | -1
c1ccc(CC2CCN(Cc3ccccn3)CC2)cc1 | -14 | 30* | -20 | -4 | 0
CN1CCN(S(=O)(=O)c2cccc(C(=O)NC3(C)CCS(=O)(=O)C3)c2)CC1 (stereo unspecified) | 41* | -1 | -22 | 0 | 0
CCOc1ccc2oc(C(=O)N(C)CC(=O)Nc3ccc(OCC)c(OCC)c3)c(C)c2c1 | 7 | -7 | -10 | -4 | -1
Clc1ccc(OCCSc2nnnn2C2CCCCC2)cc1 | -7 | 34* | -12 | -2 | 0
COc1ccc(OC)c(S(=O)(=O)Nc2ccc3c(c2)OCCO3)c1 | · | · | -10 | -5 | ·
CCOc1ccccc1C1c2cc3c(cc2OC(C)(N2CCCC2)C1C)OCO3 (stereo unspecified) | · | · | 13 | 2 | ·
C=CCOc1ccccc1CNCCCN1CCOCC1 | 37* | -5 | -12 | -1 | 0
CCCc1nnc(NC(=O)CCC(=O)N2CCN(CCOc3ccc(C)cc3)CC2)s1 | 11 | -2 | 3 | 0 | -2
S=C(Nc1cc(Cl)cc(Cl)c1)NC1CCN(Cc2ccccc2)CC1 | -28 | 72* | -26 | -3 | 3
CSc1ccc2c(c1)N(CCC1CCCCN1C)c1ccccc1S2 (stereo unspecified) | -29 | 98* | -31 | -3 | 1
CCOC(=O)c1ccc(NC(=O)CN2C(=O)NC3(CCCCCCC3)C2=O)cc1 | 14 | 38* | 1 | 2 | 0
Fc1ccc(-c2csc(=S)[nH]2)cc1 | -2 | 31* | -4 | -2 | 0
